Screens from PubChem BioAssay.
Hits are enriched below; roughly 19% of the tested compounds scored in any of these assays.
HT1080 IDH1KD tx = qHTS for induction of synthetic lethality in tumor cells producing 2HG: qHTS for the HT-1080-IDH1KD cell line; Potency, µM (series often up to 46.1 µM), most hits filed as cytotoxic; HT-1080 IDH1 knockdown viability, ATP luminescence, 48 h; 360,000 tested, 2% active; AID 686971, 2013
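HT-1080-IDH1KD cells (IDH1 knocked down), 750/well in RPMI with 5% FBS, treated with compound 48 h at 37 degrees C. Viability by CellTiter-Glo luminescence, normalised to DMSO and no-cell wells; concentration-response curves classed.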
KB-V1 cytotox = qHTS assay for MDR1-selective chemotherapeutics: Primary screen using the drug-selected MDR subline cells KB-V1. KB-V1 MDR cells viability, CellTiter-Glo, 72 h. Potency, µM (doses to about 46.1 µM), hits mostly cytotoxic. 400,000 tested, 3.4% active. AID 1347076, 2019; note: nearly all actives have a fitted effect of over 60% in size
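Luminescent ATP read-out (CellTiter-Glo, 10 min) measures survival of drug-selected KB-V1 MDR cells after 72 h, 37 degrees C compound exposure. Medium: phenol-red-free DMEM, 10% FBS. Values from fitted concentration-response curves.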
KB-3-1 tox = qHTS assay for MDR1-selective chemotherapeutics: Primary screen using the parental adenocarcinoma cell KB-3-1 | KB-3-1 viability, CellTiter-Glo ATP luminescence, 72 h | 400,000 tested, 1.4% active | AID 1347075, 2019 | Potency, µM (titrated, usually from 46.1 µM), hits mostly cytotoxic; note: nearly all actives have a fitted effect of over 60% in size
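Screening of KB-3-1 cells (DMEM, 10% FBS, phenol-red free) ran from lowest to highest compound concentration; after 72 h at 37 °C viability was read luminescently and curves fitted.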
HT1080NT lethal = qHTS for induction of synthetic lethality in tumor cells producing 2HG: qHTS for the HT-1080-NT fibrosarcoma cell line; HT-1080-NT fibrosarcoma viability, CellTiter-Glo ATP luminescence, 48 h; Potency, µM (top dose mostly 46.1 µM), most hits filed as cytotoxic; 360,000 tested, 1.6% active; AID 686970, 2013;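 note: NT is the 2HG producing partner of a matched IDH1 knockdown line; nearly all actives have a fitted effect of over 55% in size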
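Compounds were tested in concentration-response format on HT-1080-NT cells for 48 hours at 37 degrees C. Cell viability came from CellTiter-Glo luminescence; curves were classified by r2, response magnitude and activity.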
DT40 TDP1 CPT = qHTS for Inhibitors of human tyrosyl-DNA phosphodiesterase 1 (TDP1): qHTS in cells in presence of CPT; chicken DT40 Tdp1-/-;hTDP1 cells + 20 nM CPT, ATP luminescence, 48 h; Potency, µM (titrated, usually from 46.2 µM), most hits filed as inhibitors; 420,000 tested, 12% active; AID 686979, 2013; note: nearly all actives have a fitted effect of over 55% in size
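Chicken DT40 Tdp1-/- cells complemented with human TDP1, 400 cells/well, exposed to compounds plus 20 nM camptothecin for at least 48 h at 37 C; viability read as ATP content by CellTiter-Glo luminescence.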
DT40 TDP1 no CPT = qHTS for Inhibitors of human tyrosyl-DNA phosphodiesterase 1 (TDP1): qHTS in cells in absence of CPT; 420,000 tested, 15% active; AID 686978, 2013; Potency, µM (titrated, usually from 46.2 µM), usual class: inhibitors; DT40 Tdp1-/- hTDP1 cells, no CPT, ATP luminescence, 48 h; note: nearly all actives have a fitted effect of over 55% in size
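DT40 Tdp1-/-;hTDP1 cells, no CPT (DMSO vehicle only), 400 cells/well; compounds pin-transferred; ≥48 hr, 37 °C; CellTiter-Glo 30 min RT dark, luminescence read.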
Of the large screens only hits and unclear results are named; the others gave an inactive call; ! = not active in a repeat. Calls come from the whole dose curve; as a rule, active = well fitted curve in the direction sought with a large enough effect; inconclusive = small, poorly fitted or top-dose-only effect, or another doubt; inactive = no such curve, though single readings can be large; an effect the other way counts as inactive or inconclusive.

Cc1nn(-c2cccc(C(F)(F)F)c2)c(=O)c2noc(C)c12	HT1080NT lethal inconclusive
Cc1ccc(C(=O)NCCN(C)C)cc1C	none
CC(OC(=O)c1ccccc1C(=O)N(C)c1ccccc1)C(=O)Nc1ccc(C(N)=O)cc1 (configuration not stated)	DT40 TDP1 no CPT inconclusive
Cc1[nH]c(=O)[nH]c(=O)c1Sc1ccccc1[N+](=O)[O-]	none
Cc1ccc(NC(=O)c2ccc3ccccc3n2)cc1S(=O)(=O)N1CCOCC1	KB-V1 cytotox inconclusive, DT40 TDP1 CPT inconclusive, DT40 TDP1 no CPT 14.6µM
Cc1cccc(NC(=O)CN2C(=O)C3(SCC(=O)N3c3ccccc3)c3ccccc32)c1 (configuration not stated)	KB-V1 cytotox inconclusive, DT40 TDP1 CPT 23µM, DT40 TDP1 no CPT inconclusive (no result: HT1080 IDH1KD tx, HT1080NT lethal)
COc1cc(C2C3=C(Nc4nc(N)[nH]c(=O)c42)c2ccccc2C3=O)ccc1O (configuration not stated)	none
CC(=O)N(C)c1ccc(NC(=O)Cc2cccs2)cc1	none
O=C(NCC12CC3CC(CC(C3)C1)C2)c1cc2nc(-c3ccc(Cl)cc3)cc(C(F)(F)F)n2n1	none (no result: HT1080 IDH1KD tx, HT1080NT lethal, DT40 TDP1 CPT, DT40 TDP1 no CPT)
Nc1sccc1C(=O)NCc1ccccc1	DT40 TDP1 no CPT 15µM
O=C(C[n+]1cccc2cc(Cl)ccc21)c1ccc2c(c1)CCCC2	none (no result: HT1080 IDH1KD tx, HT1080NT lethal)
CN(C)c1ccsc1C(=O)NNS(=O)(=O)c1ccc(Cl)cc1	none
Cn1c(SCC(=O)Nc2ccc(NC(=O)c3cccc(F)c3)cc2)nnc1-c1ccncc1	none
O=C1Nc2ccc(Br)cc2/C1=C/C(=O)c1ccc2c(c1)OCO2	HT1080 IDH1KD tx inconclusive, KB-V1 cytotox inconclusive, KB-3-1 tox inconclusive, HT1080NT lethal inconclusive, DT40 TDP1 CPT 5.8µM, DT40 TDP1 no CPT 3.3µM
Cc1ccc(CNC(=O)C2CCN(S(=O)(=O)c3ccc4c(c3)CCCN4C(=O)C3CCC3)CC2)cc1	KB-V1 cytotox inconclusive, KB-3-1 tox inconclusive, DT40 TDP1 CPT 21µM, DT40 TDP1 no CPT 7.3µM (no result: HT1080 IDH1KD tx, HT1080NT lethal)
CC(=O)Nc1ccc(NC(=O)C2Cc3c(-c4ccc(Cl)cc4)ccnc3O2)cc1 (configuration not stated)	HT1080NT lethal inconclusive
Cc1cccc(CNC(=O)c2sc(=O)n(Cc3c(C)cccc3C)c2C)c1	HT1080 IDH1KD tx inconclusive, KB-V1 cytotox 21µM, KB-3-1 tox inconclusive, DT40 TDP1 CPT inconclusive, DT40 TDP1 no CPT 23µM
COc1cc(C(=O)O)nc(OC)n1	none
CC(=O)NCCOc1nc(N(C)C)nc(N2CCCCC2)n1	none
Cc1cccc(NC(=O)CSc2nc3ccccc3nc2N2CCCC2)c1	HT1080 IDH1KD tx inconclusive, KB-V1 cytotox inconclusive, KB-3-1 tox inconclusive, DT40 TDP1 CPT inconclusive, DT40 TDP1 no CPT inconclusive
COc1ccc(-c2csc(NC(=O)CSc3nnc(Nc4ccccc4C)s3)n2)cc1	HT1080 IDH1KD tx 21µM, HT1080NT lethal 21µM, DT40 TDP1 CPT 6.5µM, DT40 TDP1 no CPT 6.5µM
CC(NC(=O)CSc1ncccn1)c1ccc(Cl)cc1Cl (configuration not stated)	DT40 TDP1 no CPT inconclusive
COC(=O)CSC1=C(C#N)C(c2ccccc2)CC(=O)N1 (configuration not stated)	KB-V1 cytotox 18µM, KB-3-1 tox inconclusive, HT1080NT lethal inconclusive, DT40 TDP1 CPT inconclusive, DT40 TDP1 no CPT inconclusive
O=[N+]([O-])c1ccc(Oc2ccc(S(=O)(=O)Nc3ccccc3)cc2)cc1	HT1080 IDH1KD tx inconclusive, KB-3-1 tox inconclusive, HT1080NT lethal inconclusive, DT40 TDP1 CPT inconclusive, DT40 TDP1 no CPT 10µM
CCc1ccccc1OCc1nc2ccc(S(=O)(=O)N3CCOCC3)cc2[nH]1	DT40 TDP1 CPT 23µM, DT40 TDP1 no CPT inconclusive
COc1ccccc1N1CCN(C(=O)c2cnc(N3CCOCC3)c3ccccc23)CC1	KB-V1 cytotox inconclusive, KB-3-1 tox inconclusive, DT40 TDP1 CPT inconclusive, DT40 TDP1 no CPT 16µM (no result: HT1080 IDH1KD tx, HT1080NT lethal)
CN(C)S(=O)(=O)N1CCC(Oc2ccc(C(=O)NC3Cc4ccccc4C3)cc2)CC1	KB-V1 cytotox inconclusive, KB-3-1 tox inconclusive, DT40 TDP1 CPT inconclusive, DT40 TDP1 no CPT 16.4µM
CC(C)NC(=O)c1ccc2c(c1)N(CC(=O)Nc1ccccc1F)C(=O)C(C)(C)O2	none
Nc1cc(=O)[nH]c(SCc2cccc(Cl)c2)n1	DT40 TDP1 CPT 23µM, DT40 TDP1 no CPT inconclusive
Cc1ccc(C(=O)N/N=C\c2sccc2C)cn1	KB-V1 cytotox inconclusive
OCCNNC(=S)NC1CC2C=CC1C2 (configuration not stated)	none
CCCCCCSc1cc(-c2nc3ccc(C)cn3c2NCc2ccccc2)ccc1OC	HT1080 IDH1KD tx inconclusive, KB-V1 cytotox 13µM!, KB-3-1 tox inconclusive, HT1080NT lethal inconclusive, DT40 TDP1 CPT 23µM, DT40 TDP1 no CPT 9.2µM
Nc1nonc1-n1nnc(C(=O)N/N=C/c2cccc(Cl)c2Cl)c1CN1CCCC1	DT40 TDP1 CPT 8.2µM, DT40 TDP1 no CPT 15µM
